According to PubChem BioAssay (NCATS):
Where “and” joins values, the source holds several entries; their conditions need not be identical. Identical values can stand only once. Records with an inconclusive call do not appear. A structure can be active in one record and inactive in another. Calls of active or inactive are those of the source. Calls come from the whole dose curve; as a rule, active = well fitted curve in the direction sought with a large enough effect; inconclusive = small, poorly fitted or top-dose-only effect, or another doubt; inactive = no such curve, though single readings can be large; an effect the other way counts as inactive or inconclusive.

What was measured:
[1] = qHTS assay for measurement of the activity of small molecule inhibitors on Zika virus induced Caspase-3 activity in human astrocytoma cells (AID 1224859);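 note: plate controls were ZIKV-infected untreated cells for no effect and uninfected cells for full effect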
In short: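 Luminescence read-out (Caspase-Glo 3/7, 30 min RT) of caspase activity in SNB-19 cells infected 6 h with ZIKV, 2 FFU/cell, after 1 h compound pretreatment; % inhibition from induction normalised to uninfected (0%) and infected (100%) wells.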

[2] = qHTS Screen of the MIPE 4.0 Collection Against Ewings Sarcoma (RDES) (AID 1259252); note: nearly all actives have a fitted effect of over 35% in size; note: potency is the fitted concentration of half-maximal effect
In short: (§1)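 Log-phase cells in RPMI with 5% FBS attached for 4 h, then received compounds as a titration for 48 h at 37C, 5% CO2. Viability was read by CellTiter-Glo luminescence and normalized to DMSO and no-cell wells.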

[3] = qHTS Screen of the MIPE 4.0 Collection Against Ewings Sarcoma (TC71) (AID 1259253); note: nearly all actives have a fitted effect of over 40% in size; note: potency is the fitted concentration of half-maximal effect
In short: as §1

[4] = qHTS Screen of the MIPE 4.0 Collection Against Ewings Sarcoma (EW8) (AID 1259255); note: nearly all actives have a fitted effect of over 35% in size; note: potency is the fitted concentration of half-maximal effect;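 for viability: 100% = DMSO-treated cells and 0% = medium-only wells without cells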
In short: as §1

[5] = qHTS Screen of the MIPE 4.0 Collection Against Ewings Sarcoma (TC32) (AID 1259256); note: nearly all actives have a fitted effect of over 45% in size; note: potency is the fitted concentration of half-maximal effect
In short: as §1

[6] = Identifying Small Molecule Inhibitors of Pancreatic Cancer Stem Cells (A2780, Spheroid) (AID 1259357); conditions: Potency: A2780 spheroid viability; note: potency is the fitted concentration of half-maximal effect;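 note: spheroids pre-formed over 14 days in stem cell medium on hydrogel; compound exposure lasted 48 h before the ATP luminescence read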
In short: (§2)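 Viability is scored by CellTiter-Glo luminescence 48 h after dosing, expressed as percent activity against vehicle and no-cell references. Spheroid formats rely on cells cultured 14 days in stem cell media beforehand.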

[7] = P-glycoprotein substrates identified in KB-3-1 adenocarcinoma cell line, qHTS therapeutic library screen (AID 1346986); note: nearly all actives have a fitted effect of over 60% in size;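 note: potency is the fitted concentration of half-maximal effect; potency is for cytotoxicity meaning loss of cell viability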; for activity change, negative = cytotoxicity: % is set by controls: 0 for no effect and ±100 for the full control effect
In short: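 Viability by CellTiter-Glo after 72 h compound exposure at 37 degree C, 5% CO2. Cytotoxic call: curve class -1.1 to -2.4, maximum response >50%, AC50 < 10 uM, compared across KB-3-1 and P-gp-overexpressing KB-8-5-11.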

[8] = P-glycoprotein substrates identified in KB-8-5-11 adenocarcinoma cell line, qHTS therapeutic library screen (AID 1346987); note: nearly all actives have a fitted effect of over 65% in size; note: potency is the fitted concentration of half-maximal effect; for activity change, negative = cytotoxicity: series mostly up to about 44 µM; % is set by controls: 0 for no effect and ±100 for the full control effect
In short: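 In this qHTS, P-gp-rich KB-8-5-11 cells received library compounds across a concentration range. Viability was quantified by luminescence after 72 h at 37 degree C.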

[9] = NS1 protein of Zika virus - qHTS assay to identify small molecule inhibitors in human HEK 293 cells (AID 1347053); note: nearly all actives have a fitted effect of over 55% in size; note: potency is the fitted concentration of half-maximal effect
In short: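 Compound-treated (1 h pre-infection) HEK 293 cells infected with ZIKV MR766, MOI = 0.5; after 24 h at 37 C, NS1 read by TR-FRET; data normalized to uninfected and infected controls.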

[10] = qHTS assay to identify small molecule inhibitors of chordoma cells - UCH-1 (AID 1259355); note: % is set by controls: 0 for no effect and ±100 for the full control effect; nearly all actives have a fitted effect of over 55% in size
In short: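 Screening used approved and investigational drugs in 15-point titration against 800 seeded cells per well. A fixed combination of auranofin with camptothecin, doxorubicin, rubitecan and topotecan followed compound addition, and growth was scored by CellTiter-Glo after 48hr.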

[11] = Identifying Small Molecule Inhibitors of Pancreatic Cancer Stem Cells (SN12C, Adherent) (AID 1259358);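 note: cell survival measured after 48 h of compound exposure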; note: potency is the fitted concentration of half-maximal effect
In short: (§3)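 Spheroids grown 14 days in stem cell media on hydrogel-coated nonadherent plates; 2D lines seeded directly. Compounds added after 4 h attachment, 48 h at 37C, 5% CO2; CellTiter-Glo luminescence normalized to DMSO (no inhibition) and no-cell wells (full inhibition).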

[12] = Identifying Small Molecule Inhibitors of Pancreatic Cancer Stem Cells (Panc1, Spheroid) (AID 1259359);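 note: potency is the fitted concentration of half-maximal effect; compound exposure lasted 48 h before reading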
In short: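 Spheroids grown 14 days in stem cell media on nonadherent hydrogel before screening; cells attached 4 h, then compound exposure 48 h at 37C, 5% CO2. CellTiter-Glo luminescence normalized to DMSO (no inhibition) and no-cell wells (full inhibition).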

[13] = Identifying Small Molecule Inhibitors of Pancreatic Cancer Stem Cells (A278, Adherent) (AID 1259361); note: nearly all actives have a fitted effect of over 35% in size
In short: as §3

[14] = Identifying Small Molecule Inhibitors of Pancreatic Cancer Stem Cells (SN12C, Spheroid) (AID 1259360); conditions: Potency: SN12C spheroid viability; note: potency is the fitted concentration of half-maximal effect
In short: as §2

Row | Compound | Potency [1] | Potency [2] | Potency [3] | Potency [4] | Potency [5] | Potency [6] | Potency [7] | Potency [8] | Potency [9] | Potency [10] | Potency [11] | Potency [12] | IC50 (viability decrease) [13] | activity change, negative = cytotoxicity [8] | Potency [14]
1 | Cc1cc(Nc2cc(NC(=O)c3c(Cl)cccc3Cl)ccn2)nc(N)n1 | inactive | 0.332 µM (active) | 0.148 µM (active) | 0.187 µM (active) | 0.264 µM (active) | 20.9 µM (active) | 0.326 µM (active) | 935 nM (active) and 1.16 µM (active) | 2.35 µM (active) |  |  |  |  |  | 
2 | O=c1[nH]c(=O)n(C2CCCO2)cc1F (stereo not given) | inactive | inactive | inactive | inactive | inactive |  | inactive | inactive | inactive | inactive |  |  |  |  | 
3 | Cc1nc2cnc3ccc(C#Cc4cccnc4)cc3c2n1-c1ccc(C(C)(C)C#N)cc1 | inactive | 0.132 µM (active) | 0.132 µM (active) | 0.118 µM (active) | 0.105 µM (active) | 1.87 µM (active) | inactive | 37.2 nM (active) and inactive | 0.935 µM (active) |  | 1.18 µM (active) | 18.7 µM (active) | 0.187 µM (active) |  | 
4 | CC(=O)c1c(C)c2cnc(Nc3ccc(N4CCNCC4)cn3)nc2n(C2CCCC2)c1=O | inactive | 18.7 µM (active) | 5.26 µM (active) | 20.9 µM (active) | 14.8 µM (active) | inactive |  |  |  |  |  |  |  | 6.87% [at 5.11 µM] (inactive) | 
5 | COc1c(N2C[C@@H]3CCCN[C@H]3C2)c(F)cc2c(=O)c(C(=O)O)cn(C3CC3)c12 | inactive | inactive | inactive | inactive | inactive |  |  |  | inactive | inactive |  |  |  |  | 
6 | CN1CCN(c2cc(C(=O)Nc3ccc4c(c3)-c3c(c(C(N)=O)nn3-c3ccc(F)cc3)CC4)c(Cl)cn2)CC1 | inactive | 2.64 µM (active) | 4.18 µM (active) | 20.9 µM (active) | 13.2 µM (active) |  | 29.1 µM (active) | 23.5 µM (active) | 26.4 µM (active) |  |  | 23.5 µM (active) | 23.5 µM (active) |  | 
7 | CNC(=O)c1cc(Oc2ccc(NC(=O)Nc3cc(C(C)(C)C)nn3-c3ccc4ncccc4c3)c(F)c2)ccn1 | inactive | 20.9 µM (active) | 16.6 µM (active) | 18.7 µM (active) | 20.9 µM (active) |  |  |  | inactive |  |  | 13.2 µM (active) |  |  | 
8 | O=C(NC1CCNCC1)c1[nH]ncc1NC(=O)c1c(Cl)cccc1Cl | inactive | 0.187 µM (active) | 0.264 µM (active) | 0.418 µM (active) | 0.209 µM (active) |  | 0.58 µM (active) |  | 3.72 µM (active) |  |  | 1.32 µM (active) and 1.05 µM (active) |  |  | 1.05 µM (active)
9 | CC1(O)CC(c2nc(-c3ccc4ccc(-c5ccccc5)nc4c3)c3c(N)nccn23)C1 (stereo not given) | inactive | 20.9 µM (active) | 5.9 µM (active) | 13.2 µM (active) | 0.0743 µM (active) |  | 6.51 µM (active) | 14.8 µM (active) and 9.2 µM (active) |  |  |  | 0.148 µM (active) |  |  | 
10 | Cn1cncc1[C@@](N)(c1ccc(Cl)cc1)c1ccc2c(c1)c(-c1cccc(Cl)c1)cc(=O)n2C | inactive | 7.43 µM (active) | 4.69 µM (active) | 5.26 µM (active) | 5.9 µM (active) |  |  | 3.72 µM (active) |  |  |  |  | 23.5 µM (active) |  | 
11 | COc1ccc(C=Cc2cc(OC)c(OC)c(OC)c2)cc1O | inactive | inactive | inactive | inactive | inactive |  |  | 0.001 µM (active) | inactive |  |  |  | 0.0017 µM (active) |  | 2.09 µM (active)
12 | COc1ccc(OC)c(-c2nnc3ccc(-c4ccc(OC)c(O[C@@H]5CCOC5)c4)nn23)c1 | inactive | 16.6 µM (active) | 16.6 µM (active) | 11.8 µM (active) | 16.6 µM (active) |  |  | 4.61 µM (active) | 9.35 µM (active) |  |  |  | 5.9 µM (active) |  | 18.7 µM (active)
13 | CN1CCC(CNc2ccc3ncc(-c4cccc(OC(F)(F)F)c4)n3n2)CC1 | inactive | 16.6 µM (active) | 16.6 µM (active) | 10.5 µM (active) | 13.2 µM (active) |  | 20.6 µM (active) |  | 16.6 µM (active) |  | 20.9 µM (active) |  | 18.7 µM (active) |  | 23.5 µM (active)
14 | C[C@@H]1CN(CC(=O)Nc2ccc3c(c2)Cc2cccc(-c4cc(=O)cc(N5CCOCC5)o4)c2S3)C[C@H](C)O1 | inactive | 23.5 µM (active) | 20.9 µM (active) | 23.5 µM (active) | 18.7 µM (active) |  |  | inactive | 18.7 µM (active) |  | inactive |  |  |  | 
15 | CCC(=C(c1ccccc1)c1ccc(OCCN(C)C)cc1)c1ccccc1 | inactive | 26.4 µM (active) | 16.6 µM (active) | 20.9 µM (active) | 16.6 µM (active) |  |  |  |  |  |  |  | 23.5 µM (active) |  | 18.7 µM (active)
16 | Cn1c(=O)n(-c2ccc(C(C)(C)C#N)cc2)c2c3cc(-c4cnc5ccccc5c4)ccc3ncc21 | inactive | 0.0469 µM (active) | 0.059 µM (active) | 0.0296 µM (active) | 0.0332 µM (active) |  |  | 366 nM (active) and 18.7 nM (active) |  |  |  |  |  |  | 0.148 µM (active)
